Source: PubChem BioAssay
Compounds with a hit are over-represented: about 7.5% of the library has one in this group of screens.
VP16 counter = counter-screen for ROR gamma inhibitors: Gal4-VP16 reporter; Drosophila S2 Gal4-VP16 UAS-luciferase, luminescence, 20 h; Potency, µM (top dose mostly 53.6 µM), for inactives: top-dose activity, negative = inhibition, most hits filed as inhibitors; hit rate 3.5% among 310,000; AID 2546;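 note: Gal4-VP16 expression switched on by copper sulfate through the metallothionein promoter; potency is the fitted concentration of half-maximal effect; nearly all actives have a fitted effect of over 50% in size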
B2AR arrestin = recruits beta-arrestin to the human beta2-adrenergic receptor; P07550; beta-arrestin recruitment to beta2AR, cell-based reporter; Potency, µM (titrated, usually from 46.1 µM), for inactives: at the highest dose activation, hits mostly activators; hit rate 0.02% among 330,000; AID 492947;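 note: potency is the fitted concentration of half-maximal effect; 0% = DMSO controls and full agonism = EC100 isoproterenol or metaproterenol; nearly all actives have a fitted effect of over 65% in size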
RORg inh = inhibitors of mouse ROR gamma transcriptional activity | P51450 | Drosophila S2 Gal4-RORgamma UAS-luciferase reporter, 20 h | Potency, µM (series often up to 53.6 µM), inactives show at the highest dose activity change, negative = inhibition, usual class: inhibitors | hit rate 5.4% among 310,000 | AID 2551; note: potency is the fitted concentration of half-maximal effect; nearly all actives have a fitted effect of over 60% in size
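Luminescence from a UAS-regulated Photinus luciferase reporter in stably transfected Drosophila Schneider cells is measured; decreased signal marks ROR gamma inhibition. Fusion expression is induced by 700 uM copper sulfate for 20 hr.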
TSHR antag = human thyrotropin receptor antagonism | AID 504810 | TSHR-expressing cells, TSH-stimulated cAMP HTRF, 2 h; hits give low values | hit rate 0.2% among 330,000 | activity change, negative = inhibition, % at 11.5 µM;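 active = activity change below a set negative limit, meaning inhibition stronger than a set level, cut at about -70% in these data; inconclusive = activity change between two set negative limits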
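Freshly harvested TSHR cells receive pin-tooled compound, then EC80 TSH at 4nM final. After 2 hours at 37 deg C, antibody in lysis buffer and cAMP-d2 are added; 30 minutes at ambient temperature precede the HTRF read.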
ELG1 DNA repair = inhibitors of ELG1-dependent DNA repair in HEK293T cells | HEK293T ELG1-luciferase reporter, luminescence, 16 h; DNA damage induced by 5-fluorouridine | Potency, µM (doses to about 46.1 µM), without a hit: at the highest dose activity change, negative = inhibition, usual class: inhibitors | hit rate 2.3% among 330,000 | AID 504467; note: potency is the fitted concentration of half-maximal effect; nearly all actives have a fitted effect of over 55% in size
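Overnight (16 hr) co-exposure of 2,000 cells/well to 5-fluorouridine and compound at 37 °C preceded detection. Luciferase was quantified via ONE-Glo luminescence; loss of signal denotes inhibition.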
* hit, by the source's call; ? = inconclusive; nt = not tested or not shown; [ ] = dose if it differs, or a comment. Unless noted, calls come from the whole dose curve; as a rule, active = well fitted curve in the direction sought with a large enough effect; inconclusive = small, poorly fitted or top-dose-only effect, or another doubt; inactive = no such curve, though single readings can be large; an effect the other way counts as inactive or inconclusive. Unless noted, % is set by controls: 0 for no effect and ±100 for the full control effect.

SMILES | VP16 counter | B2AR arrestin | RORg inh | TSHR antag | ELG1 DNA repair
Cc1ccc2nc(Cl)c(/C=N/Nc3ccc(C(=O)O)cc3)cc2c1 | 7.1µM* | -1% | 3.2µM* | 6 | ?
CN(C)/[N+]([O-])=N/Oc1cc(ON=[N+]([O-])N2CCN(c3ncccn3)CC2)c([N+](=O)[O-])cc1[N+](=O)[O-] | 24% | nt | 21% | nt | nt
Cc1cc(C(=O)N/N=C\c2cc(C(C)(C)C)c(O)c(C(C)(C)C)c2)n[nH]1 | 3.5µM* | 0% | 6.3µM* | 6 | -19%
Cc1nn(CCC(=O)NNC(=S)Nc2ccc([N+](=O)[O-])cc2)c(C)c1[N+](=O)[O-] | -1% | 0% | -17% | 2 | -4%
O=C(Nc1ccc[n+](CC(=O)c2cccc3ccccc23)c1)c1ccccc1 | 11µM* | 0% | ? | 21 | -8%
COc1ccc(OC)c(/C=C/C(=O)OCC(=O)Nc2nnc(-c3ccccc3)o2)c1 | nt | 0% | nt | 0 | 24%
Cc1cc(C(=O)NC2=NCCS2)cs1 | ? | -1% | 11µM* | -3 | ?
O=C(/C=C/NNC(=O)c1ccccc1)c1ccccc1 | ? | 4% | 7.9µM* | -7 | ?
COc1ccc2nc(NC(=O)c3cccs3)sc2c1 | ? | 0% | 10µM* | -7 | ?
Cc1ccc2c(c1)C1CN(C)CCC1N2C(=O)COc1ccccc1F (centres undefined) | 1% | -1% | -1% | 8 | 17%
N/C(Cc1ccccc1)=N\OC(=O)c1cccc2ccccc12 | 8.9µM* | 0% | -7% | -13 | ?
CCOC(=O)C1=C(C)NC(=S)NC1c1ccco1 (centres undefined) | -4% | 0% | -39% | -5 | -4%
Cc1ccccc1N/C(SCc1ccc(Cl)cc1)=C(/C#N)C(=O)NCc1ccco1 | -7% | 0% | -41% | -45 | ?
CC1=NN(C(N)=S)C(=O)C1N=Nc1ccccc1O (centres undefined) | -28% | 0% | -40% | 4 | -5%
CCOc1ccc(-c2n[nH]c(C)c2Oc2ccc(OC)cc2)c(O)c1 | 5µM* | -1% | 2.2µM* | 8 | 0%
CCOC(=O)c1ccccc1NC(=O)c1cn(-c2ccc(C)c(C)c2)c(=O)c2ccccc12 | -10% | 5% | ? | 13 | ?
CCCn1c(=O)c(C(=O)NCCc2ccccc2)c(O)c2ccccc21 | ? | 0% | -73% | -2 | 9%
CCCCC(C)n1[nH]c(=O)c2c(C)cc(C)nc21 (centres undefined) | -3% | 0% | 13% | -1 | ?
CCCCCCCCCCCCCC(=O)N[C@@H](C)[C@H](O)c1ccccc1 | -3% | nt | 2% | nt | nt
O=c1c2nccnc2[nH]c(=S)n1Cc1ccccc1 | -22% | 0% | ? | 7 | 8%
Cn1c(Nc2ccccc2)nc2ccccc21 | nt | -1% | nt | 21 | ?
COC(=O)[C@@H]1CC[C@H](C)[C@@H](c2ccc(C)cc2)N1C(=O)c1ccc(/C=N\OC[C@@H](C)[C@H](OCc2ccccc2)C(C)C)cc1 | -2%[10 µM] | nt | -15%[10 µM] | nt | nt
COc1cc(/C=N/NC(=O)c2cccc([N+](=O)[O-])c2)ccc1OCc1ccccc1 | ? | 0% | 3.2µM* | 34 | ?
Cc1cnc(C(=O)OCC(=O)Nc2ccccc2-c2ccccc2)cn1 | nt | -1% | nt | 28 | -20%
O=C(NCc1ccco1)c1ccccc1Br | -2% | 0% | 16% | -4 | 18%
SMILES | VP16 counter | B2AR arrestin | RORg inh | TSHR antag | ELG1 DNA repair
Cc1ccc(S(=O)(=O)NN2C(=O)c3ccccc3NC2c2ccccn2)cc1 (centres undefined) | 2% | -2% | -12% | -5 | 2%
CC(C)c1nc2sc3c(SCC(N)=O)ncnc3c2c2c1CCC2 | -1% | 0% | -2% | -6 | -8%
CCCCCC1OC1C/C=C\C/C=C\C/C=C\CCCC(=O)O (centres undefined) | -3% | nt | -14% | nt | nt
CCn1cc(C(=O)NCc2ccc(C)cc2)c(=O)c2cc(S(=O)(=O)N(C)C)ccc21 | 0% | 0% | -17% | 4 | 21µM*
C=C(C)C(=O)OC1(C(F)(F)F)Oc2cc(C)ccc2NC1=O (centres undefined) | ? | ? | 14µM* | -20 | ?
CCOC(=O)c1ccc(NC(=S)Nc2ccccn2)cc1 | -5%[0.365 µM] | -1% | 3.2µM* | -13 | ?
